Article PMC7862700, “An all-to-all approach to the identification of sequence-specific readers for epigenetic DNA modifications on cytosine”

Assays:
Assay in all cases: DAPPL (digital affinity profiling via proximity ligation, sequencing); 10 mM Tris-HCl pH 7.5, 50 mM NaCl, 1 mM DTT, 4% glycerol, room temperature, 30 min; GST-TFs on glutathione beads, 16-mer random dsDNA library, 0.1% formaldehyde crosslink after washing; high values mean tight binding
Conditions in all cases: protein: recombinant; tags: N-terminal GST; dsDNA, one strand shown
FLI1 = target: T1, FLI1 (Homo sapiens, UniProt Q01543 1-452)
T1 sequence: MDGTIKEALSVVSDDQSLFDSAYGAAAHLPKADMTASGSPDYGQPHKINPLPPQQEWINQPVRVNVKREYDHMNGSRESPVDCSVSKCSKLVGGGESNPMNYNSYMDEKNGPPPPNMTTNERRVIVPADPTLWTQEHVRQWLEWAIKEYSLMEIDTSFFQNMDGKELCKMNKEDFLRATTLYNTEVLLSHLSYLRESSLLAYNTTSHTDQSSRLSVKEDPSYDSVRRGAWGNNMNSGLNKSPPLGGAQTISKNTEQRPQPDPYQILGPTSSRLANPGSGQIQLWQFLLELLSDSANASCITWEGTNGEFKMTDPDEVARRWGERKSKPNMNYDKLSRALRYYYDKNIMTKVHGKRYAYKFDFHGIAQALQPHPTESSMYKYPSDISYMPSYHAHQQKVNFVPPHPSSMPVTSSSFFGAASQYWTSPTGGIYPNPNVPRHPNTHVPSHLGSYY
In short: (§1)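 Binding signal is given per hexamer as its read frequency for a factor divided by its frequency in the tag-only sample. GST-fused human transcription factors were expressed in yeast, captured on glutathione beads, barcoded with DNA and pooled with that sample, then incubated with 200 nmole of a 16-mer random double-stranded DNA library in Tris/NaCl/DTT/glycerol buffer for 30 min at room temperature. The pools were then washed, crosslinked, proximity-ligated, amplified by PCR and sequenced on an Illumina NextSeq500.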

ERG = target: T2, ERG (Homo sapiens, UniProt P11308 1-479)
T2 sequence: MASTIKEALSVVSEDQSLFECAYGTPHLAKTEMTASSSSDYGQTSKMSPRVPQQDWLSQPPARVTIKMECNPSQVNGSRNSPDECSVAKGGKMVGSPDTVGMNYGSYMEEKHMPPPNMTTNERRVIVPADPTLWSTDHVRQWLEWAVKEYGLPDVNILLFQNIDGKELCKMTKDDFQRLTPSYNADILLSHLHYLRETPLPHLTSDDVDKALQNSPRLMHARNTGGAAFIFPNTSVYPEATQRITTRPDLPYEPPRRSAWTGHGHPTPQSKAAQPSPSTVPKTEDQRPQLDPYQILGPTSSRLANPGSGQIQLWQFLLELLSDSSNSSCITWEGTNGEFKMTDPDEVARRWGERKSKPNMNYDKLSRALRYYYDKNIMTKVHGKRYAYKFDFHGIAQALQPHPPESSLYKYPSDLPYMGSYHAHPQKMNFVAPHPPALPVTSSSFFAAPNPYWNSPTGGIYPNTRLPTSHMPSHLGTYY
In short: as §1

ELF1 = ELF1 (Homo sapiens, UniProt P32519 1-619)
Chain of ELF1 (P32519 whole entry): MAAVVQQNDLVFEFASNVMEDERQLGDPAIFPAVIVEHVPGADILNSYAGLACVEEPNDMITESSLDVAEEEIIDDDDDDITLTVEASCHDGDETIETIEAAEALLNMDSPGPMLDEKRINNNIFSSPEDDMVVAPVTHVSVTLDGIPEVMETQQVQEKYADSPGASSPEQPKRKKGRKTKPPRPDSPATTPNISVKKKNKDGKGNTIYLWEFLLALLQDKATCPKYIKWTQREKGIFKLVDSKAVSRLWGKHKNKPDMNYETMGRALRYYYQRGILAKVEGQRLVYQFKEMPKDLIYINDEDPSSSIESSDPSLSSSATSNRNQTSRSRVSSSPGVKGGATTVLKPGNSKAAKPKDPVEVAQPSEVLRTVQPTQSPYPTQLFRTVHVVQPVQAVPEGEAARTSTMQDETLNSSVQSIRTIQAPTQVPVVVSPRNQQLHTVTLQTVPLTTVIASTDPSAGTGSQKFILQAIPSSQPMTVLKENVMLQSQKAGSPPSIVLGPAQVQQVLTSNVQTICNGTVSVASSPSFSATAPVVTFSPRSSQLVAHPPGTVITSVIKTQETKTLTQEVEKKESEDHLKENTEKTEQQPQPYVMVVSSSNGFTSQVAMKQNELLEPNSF
In short: as §1

ETV5 = ETV5 (Homo sapiens, UniProt P41161 1-510)
Chain of ETV5 (P41161 whole entry): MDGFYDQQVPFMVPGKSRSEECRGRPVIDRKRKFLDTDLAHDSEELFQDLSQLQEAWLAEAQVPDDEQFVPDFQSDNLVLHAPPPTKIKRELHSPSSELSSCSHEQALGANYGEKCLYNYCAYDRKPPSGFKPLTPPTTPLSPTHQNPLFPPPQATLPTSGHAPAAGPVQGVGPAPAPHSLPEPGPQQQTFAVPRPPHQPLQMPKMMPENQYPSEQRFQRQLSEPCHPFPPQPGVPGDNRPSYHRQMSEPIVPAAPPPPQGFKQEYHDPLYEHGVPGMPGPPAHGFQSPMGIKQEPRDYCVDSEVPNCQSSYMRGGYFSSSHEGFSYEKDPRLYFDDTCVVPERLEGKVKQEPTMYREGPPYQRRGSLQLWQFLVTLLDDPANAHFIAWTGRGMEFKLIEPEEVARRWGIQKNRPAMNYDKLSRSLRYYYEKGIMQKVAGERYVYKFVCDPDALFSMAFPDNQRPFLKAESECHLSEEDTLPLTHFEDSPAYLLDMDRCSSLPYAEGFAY
In short: as §1

SPIC = target: T3, SPIC (Homo sapiens, UniProt Q8N5J4 1-248)
T3 sequence: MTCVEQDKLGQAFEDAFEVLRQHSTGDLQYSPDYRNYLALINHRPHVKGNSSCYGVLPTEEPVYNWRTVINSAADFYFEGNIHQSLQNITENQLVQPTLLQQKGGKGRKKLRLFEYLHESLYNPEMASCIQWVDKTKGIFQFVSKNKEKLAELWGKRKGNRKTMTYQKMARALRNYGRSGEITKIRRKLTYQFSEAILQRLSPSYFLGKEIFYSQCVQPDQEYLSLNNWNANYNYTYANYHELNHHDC
In short: as §1

ELF4 = ELF4 (Homo sapiens, UniProt Q99607 1-663)
Chain of ELF4 (Q99607 whole entry): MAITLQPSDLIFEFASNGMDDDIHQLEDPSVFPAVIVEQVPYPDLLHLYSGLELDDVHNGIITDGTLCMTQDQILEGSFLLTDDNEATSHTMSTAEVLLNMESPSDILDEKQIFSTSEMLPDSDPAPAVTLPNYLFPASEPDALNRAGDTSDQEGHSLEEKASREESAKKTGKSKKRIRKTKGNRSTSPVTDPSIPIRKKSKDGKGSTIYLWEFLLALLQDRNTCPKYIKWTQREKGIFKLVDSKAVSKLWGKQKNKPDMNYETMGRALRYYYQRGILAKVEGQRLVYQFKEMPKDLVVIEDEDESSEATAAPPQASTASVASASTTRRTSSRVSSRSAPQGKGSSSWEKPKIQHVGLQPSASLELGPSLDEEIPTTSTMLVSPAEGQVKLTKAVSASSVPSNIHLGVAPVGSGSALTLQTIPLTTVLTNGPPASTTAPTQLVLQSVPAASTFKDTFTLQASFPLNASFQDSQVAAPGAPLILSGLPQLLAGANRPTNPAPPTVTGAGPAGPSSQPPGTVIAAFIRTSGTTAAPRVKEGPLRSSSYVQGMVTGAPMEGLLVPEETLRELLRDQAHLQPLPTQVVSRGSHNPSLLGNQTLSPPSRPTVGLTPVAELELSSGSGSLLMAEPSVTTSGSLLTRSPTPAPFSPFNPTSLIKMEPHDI
In short: as §1

ERF = target: T4, ERF (Homo sapiens, UniProt P50548 1-548)
T4 sequence: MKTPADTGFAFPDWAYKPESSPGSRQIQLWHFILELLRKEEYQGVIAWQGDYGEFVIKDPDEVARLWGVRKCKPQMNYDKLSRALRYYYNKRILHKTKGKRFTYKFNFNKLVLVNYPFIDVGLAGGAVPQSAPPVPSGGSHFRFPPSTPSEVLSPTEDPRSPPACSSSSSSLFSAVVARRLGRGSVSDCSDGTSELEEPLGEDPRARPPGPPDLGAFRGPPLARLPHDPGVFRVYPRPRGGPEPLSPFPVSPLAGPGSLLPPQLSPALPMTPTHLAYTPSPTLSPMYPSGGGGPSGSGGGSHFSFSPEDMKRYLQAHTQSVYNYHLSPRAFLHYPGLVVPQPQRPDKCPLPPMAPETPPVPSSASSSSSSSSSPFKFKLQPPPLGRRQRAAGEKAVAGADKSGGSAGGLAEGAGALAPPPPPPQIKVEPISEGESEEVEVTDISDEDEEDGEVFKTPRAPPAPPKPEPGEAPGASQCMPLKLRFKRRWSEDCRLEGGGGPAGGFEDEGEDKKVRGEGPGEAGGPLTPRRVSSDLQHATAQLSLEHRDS
In short: as §1

ETV3L = target: T5, ETV3L (Homo sapiens, UniProt Q6ZN32 1-361)
T5 sequence: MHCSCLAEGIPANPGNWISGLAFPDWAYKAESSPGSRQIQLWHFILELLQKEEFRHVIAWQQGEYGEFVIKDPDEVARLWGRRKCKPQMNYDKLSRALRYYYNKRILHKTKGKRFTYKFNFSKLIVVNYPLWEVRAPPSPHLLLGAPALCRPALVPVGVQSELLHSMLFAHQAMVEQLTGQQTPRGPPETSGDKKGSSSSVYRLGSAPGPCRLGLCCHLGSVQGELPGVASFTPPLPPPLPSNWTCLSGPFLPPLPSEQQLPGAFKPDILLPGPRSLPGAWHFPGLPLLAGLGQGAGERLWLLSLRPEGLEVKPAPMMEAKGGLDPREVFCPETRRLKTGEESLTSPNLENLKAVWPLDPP
In short: as §1

ELK1 = target: T6, ELK1 (Homo sapiens, UniProt P19419 1-428)
T6 sequence: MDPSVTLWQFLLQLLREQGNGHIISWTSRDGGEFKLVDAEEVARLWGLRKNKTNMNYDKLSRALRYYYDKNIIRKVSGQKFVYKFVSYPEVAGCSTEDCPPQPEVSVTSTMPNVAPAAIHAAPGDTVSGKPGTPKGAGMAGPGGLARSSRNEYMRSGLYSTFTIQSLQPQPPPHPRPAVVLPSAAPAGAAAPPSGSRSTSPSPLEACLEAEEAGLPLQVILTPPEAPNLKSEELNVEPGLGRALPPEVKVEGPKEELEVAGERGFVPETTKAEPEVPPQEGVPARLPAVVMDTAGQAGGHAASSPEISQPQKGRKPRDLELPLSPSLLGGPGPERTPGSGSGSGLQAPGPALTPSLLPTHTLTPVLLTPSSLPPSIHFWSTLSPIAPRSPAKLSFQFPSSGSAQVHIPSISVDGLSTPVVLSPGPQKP
In short: as §1

GABPA = target: T7, GABPA (Homo sapiens, UniProt Q06546 1-454)
T7 sequence: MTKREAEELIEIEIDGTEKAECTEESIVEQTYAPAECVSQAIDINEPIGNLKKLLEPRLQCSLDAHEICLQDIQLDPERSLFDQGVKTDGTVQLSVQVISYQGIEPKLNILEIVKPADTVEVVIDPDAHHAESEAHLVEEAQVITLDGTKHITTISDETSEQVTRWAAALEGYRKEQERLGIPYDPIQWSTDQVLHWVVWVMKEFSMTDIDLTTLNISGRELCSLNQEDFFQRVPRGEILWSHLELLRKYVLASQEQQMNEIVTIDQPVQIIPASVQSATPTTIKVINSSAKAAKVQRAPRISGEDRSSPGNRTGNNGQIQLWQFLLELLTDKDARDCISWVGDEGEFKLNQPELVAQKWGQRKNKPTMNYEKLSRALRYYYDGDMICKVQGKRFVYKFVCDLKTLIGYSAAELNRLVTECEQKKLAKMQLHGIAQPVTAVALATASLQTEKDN
In short: as §1

EHF = target: T8, EHF (Homo sapiens, UniProt Q9NZC4 1-300)
T8 sequence: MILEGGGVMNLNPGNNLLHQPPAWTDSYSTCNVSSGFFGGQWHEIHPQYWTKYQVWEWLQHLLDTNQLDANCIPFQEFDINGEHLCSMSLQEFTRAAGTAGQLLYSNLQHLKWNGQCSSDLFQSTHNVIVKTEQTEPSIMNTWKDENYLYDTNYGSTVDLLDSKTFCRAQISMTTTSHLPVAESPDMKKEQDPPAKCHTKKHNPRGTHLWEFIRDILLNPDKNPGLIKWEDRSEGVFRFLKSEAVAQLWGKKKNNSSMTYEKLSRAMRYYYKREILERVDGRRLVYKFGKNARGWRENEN
In short: as §1

SPI1 = SPI1 (Homo sapiens, UniProt P17947 1-270)
In short: as §1

ELK3 = target: T9, ELK3 (Homo sapiens, UniProt P41970 1-407)
T9 sequence: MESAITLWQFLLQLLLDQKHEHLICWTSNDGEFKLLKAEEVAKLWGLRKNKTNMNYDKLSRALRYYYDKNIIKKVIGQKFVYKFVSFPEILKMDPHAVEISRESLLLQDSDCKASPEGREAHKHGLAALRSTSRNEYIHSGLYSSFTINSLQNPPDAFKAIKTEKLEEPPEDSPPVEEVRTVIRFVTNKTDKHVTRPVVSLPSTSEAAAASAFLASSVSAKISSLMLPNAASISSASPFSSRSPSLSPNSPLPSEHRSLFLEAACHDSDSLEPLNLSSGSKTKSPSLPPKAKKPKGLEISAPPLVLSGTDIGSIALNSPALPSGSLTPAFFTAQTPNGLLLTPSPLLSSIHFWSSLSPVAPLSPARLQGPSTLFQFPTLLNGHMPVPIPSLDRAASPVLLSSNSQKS
In short: as §1

FEV = target: T10, FEV (Homo sapiens, UniProt Q99581 1-238)
T10 sequence: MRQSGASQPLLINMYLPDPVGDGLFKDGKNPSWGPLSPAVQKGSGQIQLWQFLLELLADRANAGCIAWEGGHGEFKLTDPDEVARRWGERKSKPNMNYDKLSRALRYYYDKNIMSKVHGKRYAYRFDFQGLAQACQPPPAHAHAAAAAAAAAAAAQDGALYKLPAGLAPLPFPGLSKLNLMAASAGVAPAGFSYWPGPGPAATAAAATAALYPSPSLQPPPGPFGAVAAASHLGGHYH
In short: as §1

ETV1 = ETV1 (Homo sapiens, UniProt P50549 1-477)
Chain of ETV1 (P50549 whole entry): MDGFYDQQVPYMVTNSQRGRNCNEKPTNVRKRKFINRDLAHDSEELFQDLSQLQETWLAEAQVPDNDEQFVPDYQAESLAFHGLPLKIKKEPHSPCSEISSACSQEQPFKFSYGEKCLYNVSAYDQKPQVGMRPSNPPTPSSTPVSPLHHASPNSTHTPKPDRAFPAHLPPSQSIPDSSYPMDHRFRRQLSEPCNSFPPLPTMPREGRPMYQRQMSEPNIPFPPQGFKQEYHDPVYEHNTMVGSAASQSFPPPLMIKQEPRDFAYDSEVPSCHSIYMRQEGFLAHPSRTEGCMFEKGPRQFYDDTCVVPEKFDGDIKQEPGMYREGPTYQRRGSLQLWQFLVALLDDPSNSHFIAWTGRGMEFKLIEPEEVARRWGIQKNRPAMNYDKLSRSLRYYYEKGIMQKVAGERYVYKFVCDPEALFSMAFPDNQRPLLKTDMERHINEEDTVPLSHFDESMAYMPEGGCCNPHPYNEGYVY
In short: as §1

ELF5 = target: T11, ELF5 (Homo sapiens, UniProt Q9UKW6-2 1-255)
T11 sequence: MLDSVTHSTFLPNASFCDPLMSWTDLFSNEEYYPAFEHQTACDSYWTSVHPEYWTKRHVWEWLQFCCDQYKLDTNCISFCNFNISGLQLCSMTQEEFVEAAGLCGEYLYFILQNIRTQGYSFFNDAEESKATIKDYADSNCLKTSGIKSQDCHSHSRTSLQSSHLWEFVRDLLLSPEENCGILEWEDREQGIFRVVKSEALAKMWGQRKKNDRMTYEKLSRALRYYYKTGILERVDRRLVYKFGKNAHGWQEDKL
In short: as §1

ETV3 = target: T12, ETV3 (Homo sapiens, UniProt P41162-2 1-143)
T12 sequence: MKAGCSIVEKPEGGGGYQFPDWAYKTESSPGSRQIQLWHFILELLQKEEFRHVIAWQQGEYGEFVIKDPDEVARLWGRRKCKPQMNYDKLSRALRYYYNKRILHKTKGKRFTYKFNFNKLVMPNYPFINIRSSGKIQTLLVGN
In short: as §1

ETV6 = ETV6 (Homo sapiens, UniProt P41212 1-452)
Chain of ETV6 (P41212 whole entry): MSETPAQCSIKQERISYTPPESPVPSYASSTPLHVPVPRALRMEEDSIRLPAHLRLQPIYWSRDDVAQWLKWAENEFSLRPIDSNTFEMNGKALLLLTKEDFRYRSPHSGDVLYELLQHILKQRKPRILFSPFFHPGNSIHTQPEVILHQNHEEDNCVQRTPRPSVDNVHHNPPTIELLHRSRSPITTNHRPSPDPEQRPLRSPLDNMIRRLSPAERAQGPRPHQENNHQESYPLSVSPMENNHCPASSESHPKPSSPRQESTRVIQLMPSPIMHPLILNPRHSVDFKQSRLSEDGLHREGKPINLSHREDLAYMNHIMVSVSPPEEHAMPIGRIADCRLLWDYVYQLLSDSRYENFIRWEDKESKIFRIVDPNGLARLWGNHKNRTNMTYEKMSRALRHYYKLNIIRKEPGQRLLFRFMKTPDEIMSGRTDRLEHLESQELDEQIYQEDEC
In short: as §1

| Sequence | binding signal (FLI1) | binding signal (ERG) | binding signal (ELF1) | binding signal (ETV5) | binding signal (SPIC) | binding signal (ELF4) | binding signal (ERF) | binding signal (ETV3L) | binding signal (ELK1) | binding signal (GABPA) | binding signal (EHF) | binding signal (SPI1) | binding signal (ELK3) | binding signal (FEV) | binding signal (ETV1) | binding signal (ELF5) | binding signal (ETV3) | binding signal (ETV6) |
| --- | --- | --- | --- | --- | --- | --- | --- | --- | --- | --- | --- | --- | --- | --- | --- | --- | --- | --- |
| GGTCCT | 1.02 fold enrichment (6-mer frequency, TF over GST control) | 1.01 fold enrichment (6-mer frequency, TF over GST control) | 1.06 fold enrichment (6-mer frequency, TF over GST control) | 1 fold enrichment (6-mer frequency, TF over GST control) | 1.11 fold enrichment (6-mer frequency, TF over GST control) | 1.02 fold enrichment (6-mer frequency, TF over GST control) | 1.16 fold enrichment (6-mer frequency, TF over GST control) | 1.03 fold enrichment (6-mer frequency, TF over GST control) |  |  |  |  |  |  |  |  |  |  |
| CCCCGT | 1.05 fold enrichment (6-mer frequency, TF over GST control) | 1.1 fold enrichment (6-mer frequency, TF over GST control) | 1.06 fold enrichment (6-mer frequency, TF over GST control) | 1.03 fold enrichment (6-mer frequency, TF over GST control) | 1.05 fold enrichment (6-mer frequency, TF over GST control) | 1.07 fold enrichment (6-mer frequency, TF over GST control) | 1.13 fold enrichment (6-mer frequency, TF over GST control) |  | 1.08 fold enrichment (6-mer frequency, TF over GST control) | 1.02 fold enrichment (6-mer frequency, TF over GST control) | 1.13 fold enrichment (6-mer frequency, TF over GST control) | 1.1 fold enrichment (6-mer frequency, TF over GST control) | 1.09 fold enrichment (6-mer frequency, TF over GST control) | 1.01 fold enrichment (6-mer frequency, TF over GST control) | 1 fold enrichment (6-mer frequency, TF over GST control) | 1.06 fold enrichment (6-mer frequency, TF over GST control) | 1.06 fold enrichment (6-mer frequency, TF over GST control) | 1.08 fold enrichment (6-mer frequency, TF over GST control) |
